Cruzain inh Det – qHTS Assay for Promiscuous and Specific Inhibitors of Cruzain (with detergent) | Cruzipain (Trypanosoma cruzi), P25779 | purified cruzain, Z-FR-AMC fluorescence, 0.01% Triton | Potency, µM, hits mostly inhibitors | 200,000 tested, 0.43% active | AID 1478, 2009; note: nearly all actives have a fitted effect of over 40% in size
Target sequence (P25779 123-467 limits assumed): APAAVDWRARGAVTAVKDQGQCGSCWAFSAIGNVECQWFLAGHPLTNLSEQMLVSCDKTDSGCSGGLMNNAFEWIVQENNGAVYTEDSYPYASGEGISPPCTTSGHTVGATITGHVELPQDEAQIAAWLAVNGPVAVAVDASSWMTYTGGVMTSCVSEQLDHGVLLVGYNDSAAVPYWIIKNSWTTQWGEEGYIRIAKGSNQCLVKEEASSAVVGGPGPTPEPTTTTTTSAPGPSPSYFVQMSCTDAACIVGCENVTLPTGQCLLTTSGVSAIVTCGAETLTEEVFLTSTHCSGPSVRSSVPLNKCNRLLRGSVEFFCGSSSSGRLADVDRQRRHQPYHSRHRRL
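Compounds were screened in titration against cruzain (1.5 nM) with 0.01% Triton X-100 to counter colloidal aggregation. Activity was the AMC fluorescence increase over 60 s after adding 2 uM Z-FR-AMC at pH 5.5.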
Cruzain inh noDet – qHTS Assay for Promiscuous and Specific Inhibitors of Cruzain (without detergent). purified cruzain, Z-FR-AMC fluorescence, no detergent. 200,000 tested, 2.3% active. Cruzipain (Trypanosoma cruzi), P25779. AID 1476, 2009. Potency, µM, actives largely listed as inhibitors; note: nearly all actives have a fitted effect of over 40% in size
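Detergent-free condition (0.00005% Triton X-100) in acetate buffer pH 5.5 with DTT. 1.5 nM enzyme and compound were pre-mixed 15 min, then 2 uM Z-FR-AMC substrate added; reaction progress from fluorescence change between first and third reads (60 s).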
Large screens that a line does not name were inactive. Compounds with a hit are over-represented: about 2.4% of the library has one in this group of screens. Calls come from the whole dose curve; as a rule, active = well fitted curve in the direction sought with a large enough effect; inconclusive = small, poorly fitted or top-dose-only effect, or another doubt; inactive = no such curve, though single readings can be large; an effect the other way counts as inactive or inconclusive.

CCCCC(=O)Nc1nc(C)c(-c2csc(Nc3cc(OC)ccc3OC)n2)s1	Cruzain inh noDet inconclusive
COCCCn1c(=N)c(C(=O)NCc2ccco2)cc2c(=O)n3cccc(C)c3nc21	none
COc1ccc(/C=C/c2nnc(NC(=O)CSc3ccc(Cl)cc3)s2)cc1	Cruzain inh noDet 10µM
CCCN(CCC)S(=O)(=O)c1ccc(C(=O)Nc2cccc(-c3nc4ccccc4[nH]3)c2)cc1	Cruzain inh noDet 7.9µM
O=C(NCc1cn2ccsc2n1)c1c(F)cccc1Cl	Cruzain inh noDet 20µM
CCOc1ccc(CCNc2ncnc3onc(-c4ccc(Cl)cc4)c23)cc1	none
CCOc1ccc(CCNC(=O)Cn2nnc(-c3ccc(C(F)(F)F)cc3)n2)cc1OCC	none
COc1ccc(C(C)C)cc1S(=O)(=O)NCCc1c(C)[nH]c2ccc(C)cc12	none
Cc1cc(C)c2nc3c(c([C@H](O)C4CCCCN4)c2c1)CC/C3=C/c1ccc(Cl)cc1 (stereo partly drawn)	none
CCOc1ccc(NC(=O)c2ccc3[nH]c(C)c(C)c3c2)cc1	none
CCOCCCNC(=O)c1cc2c(=O)n(C)c3ccccc3c2n1C	none
COc1cc(C2CC(=O)N(c3ccc(C)c(Cl)c3)C3=C2C(=O)OC3)cc(OC)c1OC (stereo not drawn)	none
COc1ccccc1-c1nc(S(=O)(=O)c2ccccc2)c(N2CCC(C)CC2)o1	none
Cc1ccc(SCc2cc(=O)[nH]c(/N=C(\N)Nc3cccc4ccccc34)n2)cc1	Cruzain inh noDet 31.6µM
Cc1ccc(N2C(=O)CSC23C(=O)N(Cc2ccccc2F)c2ccccc23)cc1F (stereo not drawn)	none
CCN(C(=O)c1ccc2c(c1)N(Cc1cccc(Cl)c1)C(=O)c1ccccc1S2=O)c1ccccc1 (stereo not drawn)	none
COC(=O)c1c(NC(=O)c2ccc(Br)s2)sc2c1CCC2	Cruzain inh noDet 10µM
O=C(Oc1oc(-c2ccco2)nc1C=Nc1ccccc1)c1ccoc1	Cruzain inh Det 22µM, Cruzain inh noDet inconclusive
CCOc1ccc(-n2c(=O)c3c(C)c(C)sc3n(CC(=O)N3CCC(C)CC3)c2=O)cc1	none
COc1cc(OC)cc(-c2nc3nc(C)c(CCC(=O)Nc4cc(C)cc(C)c4)c(C)n3n2)c1	none
CCOc1cc(/C=N/NC(=O)CNc2ccc(C)cc2)ccc1OC(=O)c1ccccc1	Cruzain inh noDet 10µM
O=C(NCc1ccccc1Br)c1ccc2c(c1)nc1n2CCOC1	none
CC1(C)Cc2c(C#N)c(N3CCN(C(=O)c4ccco4)CC3)nc(Cc3ccccc3)c2CO1	none
O=C(Nc1ccc(N=Nc2ccccc2)cc1)c1ccccc1Cl	none
O=C(NCc1ccccc1)c1ccc2nc(-c3ccco3)c(-c3ccco3)nc2c1	Cruzain inh Det inconclusive, Cruzain inh noDet 7.94µM
Cc1cc(/C=C2/NC(=O)N(Cc3ccccc3F)C2=O)c(C)n1C	Cruzain inh noDet 25.1µM
Cc1sc2nc(SCc3nc4ccccc4[nH]3)n(Cc3ccco3)c(=O)c2c1C	Cruzain inh noDet 31.6µM
CCOC(=O)C(Cc1c[nH]c2ccccc12)NC(=O)COc1ccc(Cl)cc1 (stereo not drawn)	none
CC1CCN(C(=O)Cn2cc(SCC(=O)NCc3ccc(F)cc3)c3ccccc32)CC1	none
O=C(O)C(Cc1ccccc1)N1C(=O)/C(=C/c2ccccc2)SC1=S (stereo not drawn)	none
COc1ccc(OC)c(-n2cnnn2)c1	none
O=C(COC(=O)Cc1c(F)cccc1Cl)NCCC1=CCCCC1	none
Cc1ccc(OCCSCc2nc3ccccc3[nH]2)cc1	none
Cc1nc2cc(-c3ccc(Cl)cc3)nn2c(C)c1CCC(=O)N1CCN(c2ccccc2)CC1	none
CCOC(=O)c1cc(-c2ccccc2)sc1NC(=O)CC(C)C	none
COC(=O)c1c(NC(=O)COC(=O)c2ccc(C)s2)sc2c1CCCCC2	none
CC(C)C(=O)NCCc1nc2ccccc2n1CCOc1ccccc1	none
COc1cccc(NC(=O)c2oc3ccccc3c2NC(=O)c2ccc(OC(C)C)cc2)c1	Cruzain inh noDet inconclusive
COc1ccc(Cl)cc1NC(=O)CCCn1c(C)c2cnn(-c3ccccc3)c(=O)c2c1C	Cruzain inh noDet inconclusive
O=C(NCc1ccc2c(c1)OCO2)c1ccc2c(c1)N(Cc1ccccc1F)C(=O)c1ccccc1S2	Cruzain inh noDet inconclusive
O=C(NC(=S)NNS(=O)(=O)c1ccccc1)c1ccccc1[N+](=O)[O-]	none
O=C(O)C(Cc1ccccc1)N1C(=O)/C(=C/c2cccc3ccccc23)SC1=S (stereo not drawn)	Cruzain inh Det 32µM, Cruzain inh noDet inconclusive
CC(=O)OC(C)C	none
Cc1ccc(NC(=O)CN2CCN(C3CCCCC3)C(=O)C2=O)cc1	none
O=C(CSc1ccccc1)N1CCc2c([nH]c3ccccc23)C1c1ccc(F)cc1 (stereo not drawn)	Cruzain inh noDet inconclusive
Cc1cc2nc(-c3ccc(SCC(=O)N4CCc5ccccc54)nc3)[nH]c2cc1C	Cruzain inh noDet 16µM
CCOC(=O)c1cc(C)n(CC2CCC(C(=O)Nc3ccc(Cl)cc3)CC2)c1C (stereo not drawn)	none
CCCCN(CC)c1nc(-c2ccccc2F)nc2ccccc12	none
CCc1ccc(OCc2nnc(SCC(=O)Nc3cccc(C(=O)N4CCOCC4)c3)o2)cc1	Cruzain inh noDet inconclusive
COC(=O)Nc1nnc(/C=C/c2ccc(OC)cc2)s1	none
CCOC(=O)c1cc([N+](=O)[O-])sc1NC(=O)c1ccc(S(=O)(=O)N2CC3(C)CC2CC(C)(C)C3)cc1 (stereo not drawn)	Cruzain inh noDet 3.98µM
Cc1c(/C=C(\C#N)c2nn(-c3ccccc3)c(N)c2C#N)c2ccccc2n1Cc1ccc(F)cc1	Cruzain inh noDet 3.98µM
CN(c1ccccc1)S(=O)(=O)c1ccc(Cl)c(C(=O)Nc2ccc(-c3nc4ccccc4[nH]3)cc2)c1	Cruzain inh noDet 13µM
O=C(CSc1nnc(SCc2cccc3ccccc23)s1)N/N=C/C=C/c1ccccc1[N+](=O)[O-]	Cruzain inh noDet 10µM
O=C(COc1ccccc1[N+](=O)[O-])N/N=C/c1ccc(O)cc1	none
Cc1ccc([N+](=O)[O-])cc1S(=O)(=O)N(C(=O)c1ccncc1)c1ccc2oc3c(c2c1)CCCC3	Cruzain inh noDet 13µM
Cc1ccc(C)c(NC(=S)NC(NC(=O)Cc2ccccc2)C(Cl)(Cl)Cl)c1 (stereo not drawn)	Cruzain inh noDet 25.1µM
Cc1ccc(C)c(CN2C(=O)c3ccccc3Sc3ccc(C(=O)NCc4cccs4)cc32)c1	Cruzain inh noDet inconclusive
COc1cccc(OCCn2cc(/C=N/NC(=O)c3ccncc3)c3ccccc32)c1	Cruzain inh noDet inconclusive
Cc1ccc(N2C(=O)/C(=C/c3cccnc3)SC2=S)cc1	Cruzain inh noDet inconclusive

Screening data (PubChem BioAssay)
